Assay results from PubChem BioAssay AID1159580 (chemical genetic matrix, 2015).
Out of some 5,500 compounds screened, about 2,000 (36%) were called active. Roughly 18% stayed inconclusive and do not appear here. Cut-off read from the data, not from the text of the source: active = normalized growth mostly below about 0.91 (no sharp cut-off); inconclusive = no clear call, values can overlap the other calls; inactive = mostly above about 0.92. This is one part of the list.

Experiment: chemical genetic growth profiling, strain panel (AID 1159580);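 note: tested at 20 µM; growth read once vehicle control cultures reached saturation at 30 °C; 1 = growth at the plate median or of vehicle wells; lower values mean less growth of the strain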
Conditions: growth OD

Measured: normalized growth

CCOC(=O)[C@H](CCc1ccccc1)N[C@@H](C)C(=O)N1CCC[C@H]1C(=O)O
inactive: S. cerevisiae deletion strains, locus YJR075W, strain HOC1, stronger effect = lower value 1.01 | S. cerevisiae deletion strains, locus YKL009W, strain mrt4, stronger effect = lower value 1.04 | S. cerevisiae deletion strains, locus YKL068W, stronger effect = lower value 0.998 | S. cerevisiae deletion strains, locus YKL085W, strain MDH1 (second series), stronger effect = lower value 1 | S. cerevisiae deletion strains, locus YKL085W, strain MDH1, stronger effect = lower value 1 | S. cerevisiae deletion strains, locus YKL160W, strain elf1, stronger effect = lower value 0.988 | S. cerevisiae deletion strains, locus YKL190W, strain CNB1, stronger effect = lower value 0.998 | S. cerevisiae deletion strains, locus YKR001C, strain vps1, stronger effect = lower value 1.02 | S. cerevisiae deletion strains, locus YKR026C, strain gcn3, stronger effect = lower value 1 | S. cerevisiae deletion strains, locus YKR091W, strain srl3, stronger effect = lower value 0.994 | S. cerevisiae deletion strains, locus YLL001W, strain dnm1, stronger effect = lower value 0.981 | S. cerevisiae deletion strains, locus YLL026W, stronger effect = lower value 0.989 | S. cerevisiae deletion strains, locus YLL041C, strain sdh2, stronger effect = lower value 1.01 | S. cerevisiae deletion strains, locus YLR027C, strain aat2, stronger effect = lower value 0.985 | S. cerevisiae deletion strains, locus YLR039C, strain RIC1, stronger effect = lower value 1 | S. cerevisiae deletion strains, locus YLR058C, strain SHM2, stronger effect = lower value 1.01 | S. cerevisiae deletion strains, locus YLR102C, strain apc9, stronger effect = lower value 1.02 | S. cerevisiae deletion strains, locus YLR113W, strain HOG1, stronger effect = lower value 1.05 | S. cerevisiae deletion strains, locus YLR221C, strain rsa3, stronger effect = lower value 0.975 | S. cerevisiae deletion strains, locus YLR258W, strain gsy2, stronger effect = lower value 0.992 | S. cerevisiae deletion strains, locus YLR262C, strain YPT6 (second series), stronger effect = lower value 0.998 | S. cerevisiae deletion strains, locus YLR262C, strain YPT6, stronger effect = lower value 1.03 | S. cerevisiae deletion strains, locus YLR268W, strain sec22, stronger effect = lower value 1.01 | S. cerevisiae deletion strains, locus YLR320W, strain mms22, stronger effect = lower value 0.984 | S. cerevisiae deletion strains, locus YLR330W, strain CHS5, stronger effect = lower value 1 | S. cerevisiae deletion strains, locus YLR342W, strain FKS1 (second series), stronger effect = lower value 1 | S. cerevisiae deletion strains, locus YLR342W, strain FKS1, stronger effect = lower value 0.994 | S. cerevisiae deletion strains, locus YLR357W, strain rsc2, stronger effect = lower value 0.938 | S. cerevisiae deletion strains, locus YLR370C, strain arc18, stronger effect = lower value 0.994 | S. cerevisiae deletion strains, locus YLR371W, strain rom2, stronger effect = lower value 1.02 | S. cerevisiae deletion strains, locus YLR384C, strain iki3, stronger effect = lower value 1 | S. cerevisiae deletion strains, locus YLR418C, strain cdc73, stronger effect = lower value 1.01 | S. cerevisiae deletion strains, locus YML016C, strain PPZ1, stronger effect = lower value 1.01 | S. cerevisiae deletion strains, locus YML032C, strain rad52, stronger effect = lower value 1.02 | S. cerevisiae deletion strains, locus YML120C, strain ndi1, stronger effect = lower value 1.03 | S. cerevisiae deletion strains, locus YML124C, strain tub3, stronger effect = lower value 1.01 | S. cerevisiae deletion strains, locus YMR058W, strain fet3, stronger effect = lower value 1.01 | S. cerevisiae deletion strains, locus YMR078C, strain ctf18, stronger effect = lower value 1.01 | S. cerevisiae deletion strains, locus YMR125W, strain sto1, stronger effect = lower value 0.991 | S. cerevisiae deletion strains, locus YMR129W, stronger effect = lower value 1.01 | S. cerevisiae deletion strains, locus YMR205C, strain PFK2, stronger effect = lower value 0.973 | S. cerevisiae deletion strains, locus YMR223W, strain ubp8, stronger effect = lower value 1.02 | S. cerevisiae deletion strains, locus YMR231W, strain pep5, stronger effect = lower value 0.988 | S. cerevisiae deletion strains, locus YMR263W, strain SAP30, stronger effect = lower value 1.01 | S. cerevisiae deletion strains, locus YMR307W, strain GAS1, stronger effect = lower value 1.02 | S. cerevisiae deletion strains, locus YNL067W, strain RPL9B, stronger effect = lower value 1.01 | S. cerevisiae deletion strains, locus YNL071W, strain lat1, stronger effect = lower value 1.01 | S. cerevisiae deletion strains, locus YNL128W, strain TEP1, stronger effect = lower value 1.02 | S. cerevisiae deletion strains, locus YNL183C, strain NPR1, stronger effect = lower value 0.973 | S. cerevisiae deletion strains, locus YNL209W, strain ssb2, stronger effect = lower value 0.986 | S. cerevisiae deletion strains, locus YNL233W, strain BNI4, stronger effect = lower value 1 | S. cerevisiae deletion strains, locus YNL248C, strain rpa49, stronger effect = lower value 1.03 | S. cerevisiae deletion strains, locus YNL250W, strain rad50, stronger effect = lower value 1.01 | S. cerevisiae deletion strains, locus YNL271C, strain bni1, stronger effect = lower value 1.02 | S. cerevisiae deletion strains, locus YNL298W, strain CLA4, stronger effect = lower value 1.04 | S. cerevisiae deletion strains, locus YNL307C, strain MCK1, stronger effect = lower value 1.04 | S. cerevisiae deletion strains, locus YNL322C, strain KRE1 (second series), stronger effect = lower value 0.963 | S. cerevisiae deletion strains, locus YNR049C, strain mso1, stronger effect = lower value 1 | S. cerevisiae deletion strains, locus YNR052C, strain pop2, stronger effect = lower value 1.01 | S. cerevisiae deletion strains, locus YOL006C, strain TOP1, stronger effect = lower value 1.04 | S. cerevisiae deletion strains, locus YOL012C, strain htz1 0.639 | S. cerevisiae deletion strains, locus YOL147C, strain pex11, stronger effect = lower value 1.01 | S. cerevisiae deletion strains, locus YOR001W, strain rrp6, stronger effect = lower value 1 | S. cerevisiae deletion strains, locus YOR061W, strain CKA2, stronger effect = lower value 1.01 | S. cerevisiae deletion strains, locus YOR069W, strain VPS5, stronger effect = lower value 0.992 | S. cerevisiae deletion strains, locus YOR070C, strain gyp1, stronger effect = lower value 0.963 | S. cerevisiae deletion strains, locus YOR080W, strain dia2, stronger effect = lower value 0.997 | S. cerevisiae deletion strains, locus YOR083W, strain WHI5, stronger effect = lower value 0.934 | S. cerevisiae deletion strains, locus YOR106W, strain vam3, stronger effect = lower value 0.977 | S. cerevisiae deletion strains, locus YOR136W, strain idh2, stronger effect = lower value 1.02 | S. cerevisiae deletion strains, locus YOR144C, strain elg1, stronger effect = lower value 1.01 | S. cerevisiae deletion strains, locus YOR184W, strain ser1, stronger effect = lower value 1.04 | S. cerevisiae deletion strains, locus YOR231W, strain MKK1, stronger effect = lower value 1.04 | S. cerevisiae deletion strains, locus YOR265W, strain rbl2, stronger effect = lower value 0.992 | S. cerevisiae deletion strains, locus YOR270C, strain vph1, stronger effect = lower value 0.999 | S. cerevisiae deletion strains, locus YOR290C, strain snf2, stronger effect = lower value 0.988 | S. cerevisiae deletion strains, locus YOR316C, strain cot1, stronger effect = lower value 1.02 | S. cerevisiae deletion strains, locus YPL051W, strain arl3, stronger effect = lower value 0.954 | S. cerevisiae deletion strains, locus YPL078C, strain atp4, stronger effect = lower value 0.993 | S. cerevisiae deletion strains, locus YPL106C, strain sse1, stronger effect = lower value 0.922 | S. cerevisiae deletion strains, locus YPL240C, strain hsp82, stronger effect = lower value 0.994 | S. cerevisiae deletion strains, locus YPL241C, strain CIN2, stronger effect = lower value 0.999 | S. cerevisiae deletion strains, locus YPL256C, strain CLN2, stronger effect = lower value 1.05 | S. cerevisiae deletion strains, locus YPR119W, strain clb2, stronger effect = lower value 1.02 | S. cerevisiae deletion strains, locus YPR141C, strain kar3, stronger effect = lower value 1.01 | S. cerevisiae deletion strains, locus YPR163C, strain tif3, stronger effect = lower value 1.02 | S. cerevisiae deletion strains, locus YPR167C, strain met16, stronger effect = lower value 1.02 | S. cerevisiae deletion strains, strain wtn01, stronger effect = lower value 1.01 | S. cerevisiae strains, strain wild type, stronger effect = lower value 1
